Compounds with a hit are over-represented: about 10% of the library has one in this group of screens.
BAZ2B inh = blocks human BAZ2B; Potency, µM (titrated, usually from 114 µM), actives largely listed as inhibitors; hit rate 4.4% among 360,000; AlphaScreen BAZ2B-H3K14Ac peptide displacement; Q9UIF8; AID 504333; also: nearly all actives have a fitted effect of over 60% in size
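Compounds, titrated to a top concentration of 110 uM, were incubated 30 min at room temperature with preformed BAZ2B/acetyl-K14 H3 peptide complex (50 nM each). Proximity signal was measured by AlphaScreen after 20 min with beads.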
GLS inh = blocks human kidney-isoform glutaminase activity; O94925; GLS enzymatic activity, qHTS titration; Potency, µM (highest dose often 45.5 µM), actives largely listed as inhibitors; hit rate 0.21% among 410,000
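Enzyme dispensed in phosphate buffer (45 mM, pH 8.2, 0.02% Tween-20), compounds pinned in, then 1 mM L-glutamine solution and the glutamate oxidase–HRP–Amplex Red mix added; fluorescence read immediately and again after 30 min at room temperature.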
G9a block = G9a (human) methyltransferase inhibition; Q96KQ7; G9a H3K9 monomethylation, AlphaScreen, 2 h; Potency, µM (series often up to 102 µM), most hits filed as inhibitors; hit rate 8.8% among 350,000; also: nearly all actives have a fitted effect of over 75% in size
Target sequence (Q96KQ7 913-1193 limits assumed): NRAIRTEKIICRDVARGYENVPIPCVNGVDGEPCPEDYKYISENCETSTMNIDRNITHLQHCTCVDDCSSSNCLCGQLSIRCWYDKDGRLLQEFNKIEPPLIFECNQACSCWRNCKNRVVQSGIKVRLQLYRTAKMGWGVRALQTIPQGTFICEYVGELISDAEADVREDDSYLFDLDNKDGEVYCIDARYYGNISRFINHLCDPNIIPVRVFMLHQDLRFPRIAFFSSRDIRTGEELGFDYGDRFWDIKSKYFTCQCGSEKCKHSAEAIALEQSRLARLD
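Quantitative HTS format: methyltransferase activity on a biotin-tagged H3K9 peptide is measured by AlphaScreen, using a rabbit anti-monomethyl-H3K9 antibody with streptavidin donor and anti-IgG acceptor beads. Final levels are 20 nM enzyme, 500 nM peptide, 20 uM SAM; 2 h RT.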
HP1b binding inh = HP1-beta chromodomain-methylated histone interaction inhibition; Potency, µM (highest dose often 114 µM), usual class: inhibitors; hit rate 0.56% among 390,000; AlphaScreen HP1-beta / biotin-H3K9me3 peptide binding; P83916; also: nearly all actives have a fitted effect of over 70% in size
Target sequence (P83916 whole entry, looked up): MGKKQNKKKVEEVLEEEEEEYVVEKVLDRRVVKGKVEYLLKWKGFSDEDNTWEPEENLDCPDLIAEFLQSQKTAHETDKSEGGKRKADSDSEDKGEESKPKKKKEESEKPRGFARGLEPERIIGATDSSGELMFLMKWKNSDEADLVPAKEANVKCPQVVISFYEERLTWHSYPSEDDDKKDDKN
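AlphaScreen: HP1-beta (50 nM) preformed 30 min with biotin-H3(1-18)K9me3 peptide (50 nM) in PBS pH 7.4, 0.01% Tween-20. Compound added for 30 min at RT, then streptavidin donor/nickel chelate acceptor beads (10 ug/mL) for 30 min.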
JMJD2A Tudor = inhibitors of human JMJD2A Tudor domain; AlphaScreen JMJD2A-Tudor / H3K4me3 peptide binding; O75164; hit rate 4.4% among 390,000; Potency, µM (doses to about 114 µM), hits mostly inhibitors; also: nearly all actives have a fitted effect of over 50% in size
L3MBTL1 block = blocks human L3MBTL1 | Q9Y468 | AlphaScreen L3MBTL1–H3K9me1 peptide binding | Potency, µM (top dose mostly 57.1 µM), hits mostly inhibitors | hit rate 0.66% among 230,000; also: nearly all actives have a fitted effect of over 60% in size
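Read-out is AlphaScreen signal from streptavidin donor and nickel chelate acceptor beads (10 ug/mL final each) bridging L3MBTL1 (50 nM) and biotinylated K9-monomethylated H3(1-15) peptide (75 nM), after 30 min compound exposure at room temperature.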
Each line names hits and unclear results; the compound was inactive in the other large screens; ! = a repeat was not active. Calls follow the shape of the dose curve; as a rule, active = well fitted curve in the direction sought with a large enough effect; inconclusive = small, poorly fitted or top-dose-only effect, or another doubt; inactive = no such curve, though single readings can be large; an effect the other way counts as inactive or inconclusive.

S=P(c1ccc(N2CCOCC2)cc1N1CCOCC1)(N1CCOCC1)N1CCOCC1	G9a block 10µM, HP1b binding inh inconclusive
CNc1cc([N+](=O)[O-])ccc1N/C=C/C(=O)c1ccc2c(c1)OCO2	none
CN1C(C(=O)Nc2ccc(C(=O)O)cc2)=C(O)c2ccccc2S1(=O)=O	G9a block inconclusive, JMJD2A Tudor 79µM
CC(=O)Nc1ccc(/C=C/c2nc3ccccc3[nH]c2=O)cc1	G9a block inconclusive (no result: L3MBTL1 block)
CC1=C(c2ccc(C(C)C)cc2)S(=O)(=O)N=C1N1CCC(C(=O)NCc2ccccc2)CC1	none (no result: L3MBTL1 block)
Cc1ccc(C)c(NC(=O)COc2coc(CN3CCc4ccccc4C3)cc2=O)c1	none
CC(C)(C)c1cc(=O)n2[nH]c(N)nc2n1	BAZ2B inh 56.2µM, JMJD2A Tudor inconclusive (no result: G9a block)
O=C(Nc1ccccc1C(=O)O)c1ncn[nH]1	BAZ2B inh inconclusive, G9a block 10µM
Cc1nnc(NC(=O)C23CC4CC(C)(CC(C)(C4)C2)C3)s1	none (no result: BAZ2B inh, G9a block, L3MBTL1 block)
CCOC(=O)c1[nH]c2cc(OC)c(OC)cc2c1NC(=O)C(C)N1CCN(Cc2ccccc2)CC1 (stereo not given)	BAZ2B inh inconclusive, G9a block 45µM (no result: L3MBTL1 block)
O=[S+]([O-])(c1ccc(N2CCOCC2)nc1)N1CCN([S+](=O)([O-])c2c(F)cccc2F)CC1	none (no result: BAZ2B inh, GLS inh, G9a block, HP1b binding inh, L3MBTL1 block)
COc1cc(/C=N/n2c(COc3ccccc3)n[nH]c2=S)cc(OC)c1OC(C)=O	G9a block 10µM, JMJD2A Tudor inconclusive (no result: L3MBTL1 block)
CCOc1ccc(/C=C2/SC(=S)N(CCC(=O)Nc3ccc(C(=O)O)cc3)C2=O)cc1	BAZ2B inh 31.6µM, GLS inh inconclusive, G9a block 15.8µM, HP1b binding inh 35.5µM, JMJD2A Tudor 10µM (no result: L3MBTL1 block)
Cc1ccc(-c2nn(-c3ccccc3)cc2C(N)=O)o1	JMJD2A Tudor inconclusive
Cc1c(N)c(C(C)(C)C)cc(C(C)(C)C)c1[N+](=O)[O-]	none
N[C@@H](C(=O)N[C@@H]1C(=O)N2C(C(=O)O)=C(Cl)CS[C@H]12)c1ccccc1	BAZ2B inh 32µM, GLS inh 11µM!, G9a block 50µM, JMJD2A Tudor 25µM, L3MBTL1 block inconclusive
Cc1cccc(C=Nc2ccc3c(c2)oc2ccccc23)c1O	BAZ2B inh inconclusive
Cc1ccc(C(=O)Sc2cccccc2=O)cc1	BAZ2B inh 40µM, G9a block 10µM, HP1b binding inh inconclusive (no result: L3MBTL1 block)
S=c1[nH]nc(-c2ccco2)n1/N=C/c1ccc(Cl)c(Cl)c1	GLS inh inconclusive, G9a block 1.6µM, JMJD2A Tudor 79µM
CNC(=O)c1cc2cc(OC)ccc2oc1=N	G9a block 56µM
Cc1cc(C)n(CCc2nc3c4ccccc4nc(N4CCN(c5cccc(C)c5C)CC4)n3n2)n1	none (no result: L3MBTL1 block)
CCOC(=O)Cn1c(=O)n(CC2CCCO2)c2nc(-c3ccc(CC)cc3)nc(C(N)=O)c21 (stereo not given)	none (no result: L3MBTL1 block)
NC12CC3CC(CC(C3)C1)C2	G9a block 1.8µM!
Cc1ccc2nc3sc(C(=O)NCc4ccco4)c(N)c3cc2c1	G9a block 1.6µM
COc1ccccc1CNC(=O)c1c[nH]c2ccc(S(=O)(=O)Nc3cc(C)cc(C)c3)cc2c1=O	none (no result: L3MBTL1 block)
CC(=O)N1c2ccc(S(=O)(=O)N3CCCCCC3)cc2CC1C(=O)NCc1ccccc1 (stereo not given)	none (no result: L3MBTL1 block)
COc1cc(/C=C2/SC(=S)N(c3c(C)n(C)n(-c4ccccc4)c3=O)C2=O)ccc1O	BAZ2B inh 45µM, HP1b binding inh inconclusive, JMJD2A Tudor inconclusive
COc1ccc(OCC(=O)OCC(=O)Nc2ccc3[nH]c(=O)[nH]c3c2)cc1	G9a block 8.9µM
Cc1cc2c(s1)c1cnn(Cc3ccc(C)c(F)c3)c(=O)c1n2C	none (no result: BAZ2B inh, GLS inh, G9a block, HP1b binding inh, L3MBTL1 block)
O=S(=O)(c1cccc(Cl)c1)N1CCN(c2nc(-c3ccccc3)nc3ccccc23)CC1	none (no result: BAZ2B inh, GLS inh, G9a block, L3MBTL1 block)
Cc1ccc(OCCCN2CCC(C(O)(c3ccccc3)c3ccccc3)CC2)cc1	none (no result: BAZ2B inh, G9a block, HP1b binding inh, JMJD2A Tudor, L3MBTL1 block)
Cc1cc(/C=C2\C(=N)N3N=C(c4ccco4)SC3=NC2=O)c(C)n1Cc1ccccc1	BAZ2B inh inconclusive, G9a block 28.2µM, JMJD2A Tudor 44.7µM, L3MBTL1 block inconclusive
CCN(CC)C(=O)c1ccc2c(c1)N(Cc1ccc(C(F)(F)F)cc1)C(=O)c1ccccc1S2	none (no result: BAZ2B inh, L3MBTL1 block)
Cc1nn(C)c2c1c(-c1ccccc1)cc(=O)n2CC(=O)NC(C)c1ccccc1 (stereo not given)	BAZ2B inh 50.1µM, GLS inh inconclusive, HP1b binding inh 39.8µM, JMJD2A Tudor 50.1µM (no result: L3MBTL1 block)
Cc1cc(C)c(CSc2ncc(-c3ccc([N+](=O)[O-])cc3)[nH]2)c(C)c1	BAZ2B inh 10µM, G9a block inconclusive, HP1b binding inh inconclusive, JMJD2A Tudor inconclusive
O=C(CSc1ccc2nnc(-c3cccnc3)n2n1)N1CCOCC1	G9a block inconclusive (no result: L3MBTL1 block)
O=C(CCN1C(=O)/C(=C/c2ccccc2Cl)SC1=S)NNC(=O)c1ccccc1O	none (no result: L3MBTL1 block)
Cc1ccc(C2CC2c2n[nH]c(=S)n2-c2ccc(C)cc2)cc1 (stereo not given)	G9a block 0.631µM, JMJD2A Tudor inconclusive (no result: L3MBTL1 block)
COc1ccc(OC)c(-c2cc(C(=O)Nc3cccc(Cl)c3C)no2)c1	none (no result: L3MBTL1 block)
CCC(=O)Nc1ccc(S(=O)(=O)NCc2ccco2)cc1	G9a block 45µM (no result: L3MBTL1 block)
COc1ccccc1NC(=O)c1ccccc1NS(=O)(=O)c1cccs1	G9a block 50µM
O=C(CSc1n[nH]c(-c2ccco2)n1)Nc1ccc(Br)cc1	JMJD2A Tudor 45µM (no result: L3MBTL1 block)
O=c1c2ccccc2nc2ccc(NCc3ccco3)nn12	BAZ2B inh inconclusive
Cc1ccc(Cl)cc1NC(=O)Cn1nnc2sc3c(c2c1=O)CCC(C(C)(C)C)C3 (stereo not given)	none (no result: L3MBTL1 block)
CC(=O)N1CCC(N(C(=O)Nc2ccc(C)c(C)c2)C2CCCC2)CC1	G9a block inconclusive
O=C(CCCN1C(=O)/C(=C/c2ccccc2Cl)SC1=S)Nc1cccnc1	BAZ2B inh inconclusive, JMJD2A Tudor 22µM (no result: L3MBTL1 block)
Cc1ccc(C2CC2c2n[nH]c(=S)n2-c2cccc(Cl)c2)cc1 (stereo not given)	G9a block 10µM, JMJD2A Tudor inconclusive
O=C1C=C(c2ccc(C(=O)O)c(Cl)c2)C[C@@H](c2ccc3c(c2)OCO3)C1	JMJD2A Tudor 71µM (no result: BAZ2B inh, G9a block)
CCOc1ccc(OCc2ccc(C(=O)N3CCOCC3)cc2)cc1	none (no result: GLS inh)
CCC1(c2ccccc2)NC(=O)N(CC(=O)NCc2ccc(F)cc2)C1=O (stereo not given)	none (no result: L3MBTL1 block)
CN(CC(=O)Nc1ccccc1C(F)(F)F)Cc1c(O)ccc2ccccc12	BAZ2B inh inconclusive, GLS inh inconclusive, G9a block 7.9µM, JMJD2A Tudor 79µM (no result: L3MBTL1 block)
CCOC(=O)c1c(C)[nH]c(C)c1S(=O)(=O)NCC(=O)Nc1ccc(CC)cc1	none (no result: L3MBTL1 block)

Screening results as filed in PubChem.
